Source: PubChem (National Center for Advancing Translational Sciences (NCATS))
HT1080 IDH1KD tx = toxicity to HT-1080 IDH1 knockdown cells (counter line); HT-1080 IDH1 knockdown viability, ATP luminescence, 48 h; Potency, µM (highest dose often 46.1 µM), actives largely listed as cytotoxic; actives 2% (n = 360,000); AID 686971
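Using the IDH1-knockdown HT-1080 line run in the same batch and compound series as the NT line, viability after 48 h at 37 °C was determined by CellTiter-Glo luminescence and expressed as % activity.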
KB-3-1 cytotox = KB-3-1 parental cell cytotoxicity | KB-3-1 viability, CellTiter-Glo ATP luminescence, 72 h | Potency, µM (doses to about 46.1 µM), most hits filed as cytotoxic | actives 1.4% (n = 400,000) | AID 1347075; further: nearly all actives have a fitted effect of over 60% in size
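72 h, 37 °C compound treatment of KB-3-1 parental cells; CellTiter-Glo added, 10 min, luminescence read. Data corrected against DMSO-only plates and normalized before curve fitting.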
KB-V1 cytotox = kills drug-selected multidrug resistant KB-V1 cells | KB-V1 MDR cells viability, CellTiter-Glo, 72 h | Potency, µM (highest dose often 46.1 µM), hits mostly cytotoxic | actives 3.4% (n = 400,000) | AID 1347076; further: nearly all actives have a fitted effect of over 60% in size
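Cells of the MDR subline KB-V1 are plated, dosed with compound at multiple concentrations, and incubated 72 h at 37 degrees C; CellTiter-Glo is then added and luminescence read after 10 min.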
HT1080-NT tox = kills 2HG-producing HT-1080-NT fibrosarcoma cells | Potency, µM (top dose mostly 46.1 µM), hits mostly cytotoxic | HT-1080-NT fibrosarcoma viability, CellTiter-Glo ATP luminescence, 48 h | actives 1.6% (n = 360,000);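 further: NT is the 2HG producing partner of a matched IDH1 knockdown line; nearly all actives have a fitted effect of over 55% in size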
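Read-out is CellTiter-Glo luminescence after 10 minutes at room temperature, following 48 hours' compound treatment of HT-1080-NT cells (750 cells/well, RPMI, 5% FBS, 37 degrees C).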
ATXN2 expr inh = reduces ATXN2 reporter expression in HEK-293 cells; HEK-293 ATXN2-luciferase reporter, luminescence, 24 h; Potency, µM (doses to about 57 µM), actives largely listed as inhibitors; actives 0.72% (n = 360,000); AID 1745845; further: nearly all actives have a fitted effect of over 55% in size
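qHTS (up to 57 uM final) was run with 24 h compound exposure of reporter cells at 37 °C. Each well was multiplexed: SteadyGlo luminescence measured ATXN2-luciferase expression after a fluorogenic Gly-Phe-AFC viability readout (25 uM final).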
ATXN viability = reduces viability in counter-screen for ATXN expression inhibitors. actives 0.49% (n = 400,000). Potency, µM (highest dose often 56.7 µM), usual class: cytotoxic. AID 651635. S2 cells (HEK-293 line with an ATXN2-luciferase reporter) viability, CellTiter-Fluor protease fluorescence, 24 h; further: nearly all actives have a fitted effect of over 40% in size
Hits are given with their value; . = inactive; ? = inconclusive; / = no result given; ! = a repeat was not active; [ ] = another dose, or the depositor's remark. The list is not random: actives were taken first. Their share in the collection is about 6.2%. The call rests on the fitted dose curve; in most records, active means well fitted curve in the direction sought with a large enough effect; inconclusive means small, poorly fitted or top-dose-only effect, or another doubt; inactive means no such curve, though single readings can be large; an effect the other way counts as inactive or inconclusive.

SMILES	HT1080 IDH1KD tx	KB-3-1 cytotox	KB-V1 cytotox	HT1080-NT tox	ATXN2 expr inh	ATXN viability
CCCc1cc(=O)oc2c3c(c4c(c12)OC(C)(C)C=C4)OC(C)C(C)C3O (configuration not stated)	3.7µM	?	?	5.8µM	?	?
COc1ccc(N/C(N)=N/c2nc(CSc3nnc(C)s3)cc(=O)[nH]2)cc1	2.6µM	5.2µM	.	3.3µM	.	?
Cc1ccc2nc(NNC(=O)c3ccc(S(=O)(=O)N4CCc5ccccc5C4)cc3)sc2c1	4.6µM	?	.	?	?	.
O=C(Nc1ccc(Cl)cc1)Nc1cc([N+](=O)[O-])ccc1F	.	.	.	.	.	?
CCCCNC(=S)NNC(=O)c1ccncc1	.	.	.	.	.	.
COCCCn1c(C2CCCCC2)nc2oc3cc(OC)ccc3c(=O)c2c1=O	.	?	23µM	.	.	?
CCOc1ccc(S(=O)(=O)NCCC(=O)N2CCN(Cc3ccccc3)CC2)cc1	.	.	?	.	.	.
O=C(CSc1nc(-c2ccccc2)c(-c2ccccc2)[nH]1)NCCN1C(=O)CSC1=O	6.51µM	3.66µM	?	4.61µM	.	.
O=C(CCNS(=O)(=O)c1ccc(Cl)cc1)N1CCN(c2ncccn2)CC1	.	?	?	.	.	.
Cc1ccc(CN(c2ccc(C(=O)Nc3ccc4c(c3)OCO4)cc2)S(C)(=O)=O)cc1	.	.	6.5µM	.	.	.
CC1(C)CC(=O)C2=C(C1)NC1=C(C(=O)c3ccccc31)C2c1cccnc1 (configuration not stated)	.	.	.	.	/	?
CCOC(=O)N1CCC(c2cc(=O)n3[nH]c(-c4ccccc4)cc3n2)CC1	.	.	.	.	.	.
COc1ccc2[nH]c(C)c(CCN(Cc3cccs3)C(=S)Nc3cccc(F)c3)c2c1	.	.	?	.	?	?
CN(C)c1ccc(CN(C(=O)COc2ccc(Br)cc2)C2CCS(=O)(=O)C2)cc1 (configuration not stated)	.	.	8.2µM	.	.	.
CCn1c(CN2CCOCC2)nc2cc(NC(=O)c3cc(OC)c(OC)c(OC)c3)ccc21	/	.	.	/	.	.
COC(=O)c1ccc(NC(=O)Nc2ccc(F)c(Cl)c2)cc1	?	.	18µM	?	?	?
CC(=O)O[C@H]1[C@@H](O)[C@H](O)[C@H](Oc2c(O)c(C)c3c4c2[C@@H](C)CC[C@@H]4[C@@H](C)C[C@H]3C=C(C)C)O[C@H]1C	?	?	25.9µM	?	?	?
Cn1cccc1/C=C1/SC(=O)N(CC(=O)N2CCCC2)C1=O	.	.	16µM	.	.	.
COc1ccc(OC)c(C2=NOC(C(=O)N3CCCc4ccccc43)C2)c1 (configuration not stated)	.	.	16µM	.	.	.
COc1ccc(N(CC(=O)NC2CCCC2)C(=O)Cn2nnc(-c3ccc(F)cc3)n2)cc1OC	.	.	.	.	.	.
CCN1CCN(C(c2ccccc2)c2nnnn2C(C)(C)C)CC1 (configuration not stated)	.	.	.	.	.	.
O=C(CSc1nnc(-c2ccccn2)n1Cc1ccco1)c1ccc(Cl)cc1	.	.	9.2µM	.	.	.
Cc1ccc(Nc2cc(C)nn2-c2nc(C)cc(=O)[nH]2)cc1	?	1.41µM	?	?	1.12µM	2µM
COc1c(C)c2c(c(O)c1CC=C(C)CCC(=O)O)C(=O)OC2	/	/	/	/	.	/
C/C(=N/NC(=O)c1ccccn1)c1ccc(O)cc1	.	.	.	.	/	.
SMILES	HT1080 IDH1KD tx	KB-3-1 cytotox	KB-V1 cytotox	HT1080-NT tox	ATXN2 expr inh	ATXN viability
O=C(CCSc1nc(-c2ccc3c(c2)OCO3)cc(C(F)(F)F)n1)NCc1ccccc1	?	.	.	.	.	.
CCCn1c(SCC(=O)c2cc(C)n(C3CC3)c2C)n[nH]c1=O	.	/	/	.	.	.
COCCN(CC(=O)Nc1cccc(C)c1C)C(=O)C1CCN(S(=O)(=O)c2ccccc2)CC1	.	.	9.2µM	.	.	.
CN1C(=O)/C(=C2\SC(N3CCCCCC3)=NC2=O)c2ccccc21	.	?	2.1µM	?	.	.
COC(=O)c1ccc(NC(C)=O)cc1OC	/	/	/	/	.	.
Cc1cc2cc(CN(CC3CCCO3)C(=S)NCc3ccco3)c(=O)[nH]c2cc1C (configuration not stated)	.	.	.	.	.	.
O=C(NCc1ccco1)C1CC(c2cc(C(F)(F)F)cc(C(F)(F)F)c2)=NO1 (configuration not stated)	2.6µM	4.1µM	10µM	5.8µM	.	.
C/C=C/c1ccc(OCC(=O)Nc2cc(OC)c(OC)c(OC)c2)c(OC)c1	.	?	?	.	.	.
NC(=O)c1sc2nc(-c3ccccc3)ccc2c1N	.	?	5.8µM	.	/	/
CCCC(=O)N1CCN(c2nc3ccccc3s2)CC1	.	?	.	.	/	.
Cc1ccc(OCc2nc(-c3ccc(C(=O)N4CCN(c5cccc(C(F)(F)F)c5)CC4)cc3)oc2C)cc1	/	.	.	/	.	.
COc1ccc(N/N=C(\C#N)C(N)=O)cc1	.	.	.	.	.[11.3 µM]	.
CCOC(=O)[C@]12CCCC=C1N(Cc1ccc3c(c1)OCO3)C(=O)[C@H](CC(=O)NCC1CCCCC1)C2	?	.	.	?	.	?
Oc1ccc(-c2ccc(-c3cc(Nc4cccc(CNC5CC5)c4)n[nH]3)cc2)c(O)c1	/	/	/	/	2.43µM	/
COc1ccc2nc(-c3ccccc3)cc(C(=O)N3CCC3)c2c1	.	.	.	.	/	/
Cc1cc(NC(=O)CCNS(=O)(=O)c2ccc3c(c2)CCCC(=O)N3)ccc1Br	/	.	.	/	.	.
c1ccc2c(C3=NNC(=NC4CC4)SC3)c[nH]c2c1	.	.	.	.	18µM	.
COc1ccc(C(C)(O)c2nc(-c3ccccc3)cs2)cc1 (configuration not stated)	16µM	?	?	?	.	.
O=C(CSc1nnc(-c2cccc(Cl)c2)o1)N1CCc2ccccc21	/	.	?	/	.	.
O=C(Nc1ccccc1Cl)N1CCN(c2ccc3nnc(-c4ccc(F)cc4)n3n2)CC1	.	.	.	.	.	.
CC(C)C[C@H]1CN(CCCC[C@H]2CNC(=O)C(=O)N2CCc2ccccc2)C(=O)C(=O)N1CCc1ccccc1	.	.	.	.	.	.
CN(N)c1nc(C(F)(F)F)nc2ccccc12	.	.	.	.	.	.
O=C(N/N=C/c1cc([N+](=O)[O-])ccc1O)c1cccc2cc[nH]c12	9.2µM	?	.	?	3.16µM	?
Cc1cc2oc(C(=O)N(Cc3ccccc3F)C3CCS(=O)(=O)C3)c(C)c2cc1Cl (configuration not stated)	/	.	.	/	/	/
CCc1ccc(S(=O)(=O)/N=C2\C=C(Nc3cccc(C(=O)O)c3)C(=O)c3ccccc32)cc1	7.3µM	.	.	8.2µM	32µM	25µM
O=C(O)CCCCCCCCc1cn(Cc2ccc(C(=O)c3ccccc3)cc2)nn1	4.61µM	4.61µM!	9.2µM!	3.66µM	.	.
